# From PubChem BioAssay
# E coli growth-1 = inhibitors of Escherichia coli growth; OD600, 23 h; active compounds read low; OD600 absorbance (concentration not given with the values); 0.21% of 330,000 active; AID 1053175;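 active = OD600 absorbance below the run mean of sample wells minus 3.6 SD, in any replicate, cut at about 0.56 in these data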
# PfHsp90 yeast 2 = reduces growth (ATP signal) of yeast expressing P. falciparum Hsp90; S. cerevisiae expressing PfHsp90, BacTiter-Glo ATP, 48 h; yeast lacking PDR1 and PDR3 efflux regulators; inhibition, % at 9.4 µM; 0.32% of 310,000 active; AID 504621;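 active = every replicate shows inhibition above about 80%, whatever the replicate mean, limit read from the data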
# E coli growth-2 = reduces bacterial viability in AddAB counter-screen; AID 449728; inhibition, % at 11.9 µM; E. coli V3065 growth, OD600 absorbance, 18 h; 0.27% of 330,000 active;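 active = inhibition above the campaign's mean inhibition across all tested compounds plus 3 SD, cut at about 9.9% in these data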;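 also: uninfected addAB+ strain grown without phage in ampicillin broth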
# phage Ecoli inh = E. coli growth loss with phage present. growth absorbance. inhibition, % at 11.9 µM. 0.26% of 360,000 active. AID 651602; in the data active = inhibition above about 11%
# AddAB inh = less growth of phage-infected E. coli with AddAB; E. coli expressing H. pylori AddAB, absorbance growth; inhibition, % at 11.9 µM; 0.29% of 330,000 active; in the data active = inhibition above about 12%
# Tat transport = blocks Tat-dependent protein export in E. coli. inhibition, % at 10 µM. E. coli MC4100 TorA-mCherry Tat export, fluorescence. 0.036% of 340,000 active;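 active = mean replicate inhibition at least 50% and at least half of replicates individually reaching 50%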;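 also: exported cargo escapes ClpAP degradation while cytoplasmic cargo is degraded and loses fluorescence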
# A number is an active result; n = inactive; x = no result given. A selection: hits, their analogues and other compounds. The true share with any hit is near 0.69%.
SMILES,E coli growth-1,PfHsp90 yeast 2,E coli growth-2,phage Ecoli inh,AddAB inh,Tat transport
C=CCNc1ncnc2c1[nH]c1ccccc12,0.5,n,n,n,n,n
CC1CN(C(C)CO)C(=O)c2cc(NC(=O)Nc3ccc(F)cc3)ccc2OC1CN(C)Cc1ccc(Oc2ccccc2)cc1 (configuration not stated),n,x,x,x,x,x
Cc1cc2cc(CNC(=O)c3ccc(C)c([N+](=O)[O-])c3)ccc2[nH]1,n,162,n,n,n,n
O=C(NN=C/C(Br)=C/c1ccccc1)c1ccncc1,0.46,x,x,x,x,x
O=c1c2cc([N+](=O)[O-])ccc2sn1-c1ccccc1,x,x,x,n,x,x
COc1cccc(/C=C2/CCC(CN(C)C)C2=O)c1 (configuration not stated),x,146,x,n,x,n
COc1ccccc1C(=O)NC(=Nc1nc2ccccc2o1)NC(=O)c1ccccc1OC,n,n,13,n,14,n
CN(C)c1ccc(/C=N\NC(=S)SCN2C(=O)C3CCC(C)(C2=O)C3(C)C)cc1 (configuration not stated),x,n,15,n,n,n
O=C1C(Nc2ccc(O)cc2)=CC(=NS(=O)(=O)c2cccs2)c2ccccc21,n,x,x,x,x,x
O=C1C(Cc2ccccc2)NCC=CCC(c2ccco2)N1Cc1ccccc1 (configuration not stated),n,x,x,x,x,x
Oc1ccc(CN2CCN(Cc3ccccc3)CC2)c2cccnc12,n,x,n,n,n,n
COc1ccc(C=NN(CCC(=O)NC(C)(C)C)C2=NS(=O)(=O)c3ccccc32)cc1,n,x,x,x,x,x
N#C/C(=C/c1ccc(O)cc1)C(=O)NCc1ccc(Cl)cc1,n,103,n,n,n,n
O=C1Nc2ccccc2C(=O)N2C1C1C(=O)N(Cc3ccccc3)C(=O)C1C2c1ccc(F)cc1 (configuration not stated),n,x,x,x,x,x
COc1cc(NS(=O)(=O)c2ccc(N)cc2)ncn1,x,x,16,x,21,x
COc1cc(C)c(Cc2cnc(N)nc2N)cc1OC,x,x,101,x,100,x
CCCCCCCCNC(=O)/C(C#N)=C/c1ccccc1[N+](=O)[O-],n,110,n,n,n,n
CCOC(=O)C1CCN(C2CC(=O)N(c3cccc(Cl)c3)C2=O)CC1 (configuration not stated),n,n,n,n,n,n
CC1CN(C(C)CO)C(=O)Cc2cc(NC(=O)CCC(F)(F)F)ccc2OC1CN(C)S(C)(=O)=O (configuration not stated),n,x,x,x,x,x
CCCCCCC(=O)N(O)C1CC(=O)N(c2ccc(Br)cc2)C1=O (configuration not stated),n,119,n,n,n,n
N#Cc1ccccc1C=NNc1nc(-c2ccccc2)c2cc(Br)ccc2n1,n,x,x,x,x,x
COC(=O)C1=C(C)NC(=O)C1=Cc1cc(C)n(-c2cc(C)cc(C)c2)c1C,n,x,x,x,x,x
CCc1ccc(NC(=O)NNC(=O)c2cc3ccccc3cc2O)cc1,n,n,n,n,n,n
COc1ccc(CNC(=O)c2ccc(C)o2)cc1,n,x,10,n,n,n
Cc1ccc(N2C(=O)C3C4C=CC(CNC(=S)Nc5ccc(Cl)cc5)(O4)C3C2=O)cc1 (configuration not stated),n,105,n,n,n,n
SMILES,E coli growth-1,PfHsp90 yeast 2,E coli growth-2,phage Ecoli inh,AddAB inh,Tat transport
CCCCC(=O)NC(c1ccc(OC)cc1)c1ccc2cccnc2c1O (configuration not stated),x,x,x,n,x,x
CCOc1cccc(/C=N/Nc2ccc(S(=O)(=O)N(CC)CC)cn2)c1O,x,n,12,13,n,n
CCN1C(=NN)c2cccc3cccc1c23,n,x,x,x,x,x
CCOc1ccccc1-c1c2cc(O)c(=O)cc-2oc2cc(O)c(O)cc12,n,93,x,x,x,n
O=S(=O)(Nc1cccnc1)c1cccc(C(F)(F)F)c1,n,x,n,n,n,n
C#CCOCCOCCOCCNc1nc(N2CCN(C(=O)C(C)n3cc(CCCN=C(N)N)nn3)CC2)nc(N2CCN(C(=O)C(C(C)O)n3cc(CCCCN)nn3)CC2)n1 (configuration not stated),n,x,x,x,x,x
Fc1cccc(C2NN=C(c3ccccc3)S2)c1 (configuration not stated),n,n,n,n,n,n
O=[N+]([O-])c1ccc(N/N=C/c2cccc(O)c2O)c(S(=O)(=O)N2CCOCC2)c1,x,n,n,n,n,n
O=C(/C=C/c1ccccc1)NC(=S)NNC(=O)c1cnccn1,x,109,11,n,n,n
O=C(O)/C=C/C(=O)c1ccc2c(c1)CCc1ccccc1-2,x,96,n,n,n,n
O=[N+]([O-])c1cccc(-c2ccc(/C=N/NC(=S)Nc3ccccc3)o2)c1,x,n,10,n,n,n
CC(=O)N1N=C(c2ccccc2)OC1c1ccc([N+](=O)[O-])s1 (configuration not stated),0.51,127,n,x,n,n
COc1cc(CCCN2C(=S)NCC2Cc2ccccc2)cc(OC)c1OC (configuration not stated),n,x,x,x,x,x
COC(=O)C1CCN(C2CC(=O)N(c3cc(C)cc(C)c3)C2=O)CC1 (configuration not stated),n,105,n,n,n,n
c1ccc2c(NCCCN3CCOCC3)c3ccccc3nc2c1,n,x,10,n,15,x
C[N+](C)=C1SCC(C)(C=NO)S1 (configuration not stated),n,x,x,x,x,x
CCCC(=O)Nc1ncnc2c1ncn2C1OC2OP(=O)(O)OCC2C1OC(=O)CCC (configuration not stated),n,x,x,x,x,x
C=CCNC(=O)CC(=O)NN=Cc1cccc(Br)c1,n,x,x,x,x,x
CCCCCCCCN1C(CC(=O)OCC)c2ccc(C(F)(F)F)cc2S1(=O)=O (configuration not stated),n,x,x,x,x,x
COc1ccc(/C=C2/CCCC(CN(C)C)C2=O)cc1 (configuration not stated),x,n,x,n,x,n
COc1ccc(C2CC(=O)C=C(c3cccc(OC(F)(F)F)c3)C2)cc1 (configuration not stated),n,x,x,x,x,x
C/C(C=Nn1c(-c2ccco2)n[nH]c1=S)=C\c1ccco1,n,x,x,x,x,x
O=C(O)CC1SC(NN=Cc2ccc(Br)cc2)NC1=O (configuration not stated),n,x,x,x,x,x
Cc1ccc(-c2cc(C(=O)Nc3ccncc3)c3ccccc3n2)cc1,n,n,n,n,n,n
CC1=CSC(=C(C#N)C(=O)N2CCOCC2)N1c1ccccc1,n,x,x,x,x,x
SMILES,E coli growth-1,PfHsp90 yeast 2,E coli growth-2,phage Ecoli inh,AddAB inh,Tat transport
CCCCCCCCCCCCCCCC[n+]1ccccc1,0.057,114,x,n,x,n
COc1ccc(Br)cc1C=NNC(=O)c1ccco1,n,x,x,x,x,x
COc1ccc(NC2CCN(C3CC(=O)N(c4ccc(F)c(Cl)c4)C3=O)CC2)cc1 (configuration not stated),n,102,n,n,n,n
O=C(CCNC(=O)c1ccco1)Nc1ccccc1,n,n,n,n,n,n
CC(C)N1CCN(c2ccc(OCC3COC(Cn4cncn4)(c4ccc(Cl)cc4Cl)O3)cc2)CC1 (configuration not stated),x,113,x,n,x,n
CCCCCCCCCCCCCCCC[n+]1ccc(C(N)=O)cc1,0.32,104,n,n,n,51
c1ccc2c(c1)CCC2=NNc1nc2ccccc2[nH]1,0.46,x,x,x,x,x
Cc1cccc(NC(=S)NNC(=O)c2ccc(O)cc2O)c1C,n,n,n,n,n,n
CC(=NNC(=O)c1ccc(Cl)cc1)c1cccs1,n,x,x,x,x,x
O=C(/C(=C/O)N=Nc1ccccc1)c1ccc(Cl)cc1,x,106,n,n,n,n
CC(=NN1CCN(C2c3ccccc3-c3ccccc32)CC1)c1cccnc1,n,x,x,x,x,x
Cc1ccc(N=N/C(=C\O)C(=O)c2ccc(Cl)cc2)cc1,n,107,n,n,n,n
